Measured values from ChEMBL document CHEMBL3988442, “University of Dundee, Small-Polar-MMV Screening Library” (2021).
In all, about 48,000 compounds went through this assay and about 13,000 (27%) showed an effect of 50% or more. This is one part of the list.

test system: Wolbachia pipientis; assay: Anti-Wolbachia Cell-Based Screen; type: functional; design: scale not given: in the data most compounds retested in dose-response had high values; settings: 5 µM

SMILES	Percent Effect [%]
CC(=O)c1cc2ncc(C(=O)NC3CCCC3)cc2[nH]1	115.8
COc1ccncc1NCc1ccsc1	15.23
CC(=O)N1CCCC1c1cccc(Cc2ccccc2Cl)n1 (stereo unspecified)	110.5
COc1ccc2c(c1)ncn2C[C@]1(O)CCCN2CCCC[C@@H]21	108.1
CN(C)C(=O)N1CCC2(CC1)CCN(c1ncccn1)C2.O=C(O)C(F)(F)F	115.8
Cn1nc(COc2cccnc2)c2c1CCN(Cc1ccco1)C2.O=C(O)C(F)(F)F.O=C(O)C(F)(F)F	-12.77
c1ccc(Cn2cccn2)c(CNCC2CNc3ccnn3C2)c1 (stereo unspecified)	2.44
Cc1cc(NCCOCCS(C)(=O)=O)nc2ccccc12	-11.25
O=C(CCC1CCCN(S(=O)(=O)C2CC2)C1)Nc1ccc(Cl)cc1 (stereo unspecified)	0.5143
CC(C)Cc1n[nH]c(C2CC(=O)N(CC(C)C)C2)n1 (stereo unspecified)	-3.52
Cc1noc(C)c1CNCC1COCc2c(-c3ccsc3)nnn2C1.O=C(O)C(F)(F)F (stereo unspecified)	0.4259
CCn1cc(CN2CCCC(COc3ccc(F)cc3)C2)cn1 (stereo unspecified)	31.54
CN1CCCN(C(=O)c2nc3c(o2)CN(S(C)(=O)=O)C3)CC1	89.92
c1ccc(OCc2ccncc2)c(CNC2CCc3ncnn3C2)c1 (stereo unspecified)	-0.3287
Cc1cccc(CN2CCc3onc(Cn4cccc4)c3C2)n1.O=C(O)C(F)(F)F	93.67
O=C(Nc1cc(-c2ccncc2)no1)C1CC1	-3.278
O=C(Cc1cccc(O)c1)NC1CCN(c2cccc(Cl)c2)C1 (stereo unspecified)	1.358
COc1cc(C(=O)O)ccc1OCC(=O)NC(C)c1ccc(F)cc1 (stereo unspecified)	2.572
CC(C)(C)OC(=O)NCCC(=O)NCC(O)c1cccc(F)c1 (stereo unspecified)	-4.021
CCCS(=O)(=O)N1Cc2c(ncn2Cc2ccccc2)C[C@H]1C(=O)OC	-4.606
CNS(=O)(=O)c1ccc(CN2CCN(Cc3ncccc3C)CC2)cc1	2.71
Cc1cc(NCCNc2ccc(C#N)cn2)nc(C)n1	-1.6

SMILES	Percent Effect [%]
CC(C(=O)NC1CC1)S(=O)(=O)Cc1noc(C(C)(C)C)n1 (stereo unspecified)	12.74
O=C(CCc1nnc2ccccn2c1=O)NCc1ccco1	105.9
N#Cc1ccnc(N2CCN(C(=O)Cc3ccc4c(c3)CCO4)CC2)c1	-0.6491
CCc1ccc(-c2cn(CCSc3ncn[nH]3)nn2)nc1	2.471
Cc1cccc(NC2CCN(C(=O)Nc3cc(F)cc(F)c3)CC2)n1	-9.024
O=C(NC(CN1CCCC1)c1ccccc1)c1c(O)cc(F)cc1F (stereo unspecified)	-3.42
COCCSc1ccc(C(C)NC(=O)Nc2cn[nH]c2)cc1 (stereo unspecified)	-2.849
COc1ccc2c(c1)CCCN(CC(=O)NCC1CCCO1)C2 (stereo unspecified)	92.35
CCOCC(=O)NCC(C)(O)c1cc(C)oc1C (stereo unspecified)	5.951
COC(C)C(=O)NS(=O)(=O)c1cccc2cc(C)cnc12 (stereo unspecified)	-12.97
CC(=O)NCCNC(=O)N(C)Cc1ccc2c(c1)OCCO2	1.28
CCC1CN(c2cnn(-c3ccccc3)c(=O)c2Cl)CCO1 (stereo unspecified)	4.552
N#CCCSc1sc2c(O)cc(O)nc2c1C#N	107.9
COCC1c2c(cnn2C)CCN1C(=O)c1cccn1C.O=C(O)C(F)(F)F (stereo unspecified)	106
COC(=O)C1CCCCN1C(=O)c1ccc(N(C)C)cc1F (stereo unspecified)	-10.97
CCN1CC2(CC1=O)CN(C(=O)c1ccco1)CCN(C(=O)N(C)C)C2 (stereo unspecified)	-10.83
NC(=O)NC(=O)CN1CCN(CC2CC2)c2ccccc21	-3.453
Cc1n[nH]c(C2CN(C(=O)c3ccc4c(c3)COC4)CCO2)n1 (stereo unspecified)	-48.4
COc1ccccc1CC1CCCN(C(=O)c2nccnc2N)C1 (stereo unspecified)	7.342
CCc1cnc(N)nc1N(C)CCc1cnn(C)c1	112.4
CCC(NC1CCCC1)c1ccc(S(C)(=O)=O)cc1 (stereo unspecified)	102.8
O=C(O)C1CN(Cc2cnc(C3CCCCC3)nc2)CCO1 (stereo unspecified)	-13.64

SMILES	Percent Effect [%]
Cc1cc(C)c(C)c(OCCCNC(=O)NC(C)c2nncn2C)c1 (stereo unspecified)	4.914
CC(=O)Nc1cccc(CNC(=O)N(C)Cc2ccccc2)c1	-8.333
CN(Cc1ncc(C(C)(C)C)o1)C1CCCN(c2cccnn2)C1 (stereo unspecified)	-2.807
Cc1ncncc1-c1ccnc(NC(C)C)n1	107.6
CCC(CNC(=O)Cc1cc(C)on1)Oc1cccc(F)c1 (stereo unspecified)	6.278
COc1ccc(Cc2ncc3c(n2)CN(C(=O)C(C)(C)C)C3)cc1	-16.53
Cc1ccc(CN(C(=O)c2cccc(NC(N)=O)c2)C2CC2)o1	-0.2723
CCN(C)c1ncnc2c1CCN(C(=O)c1ccoc1C)CC2.O=C(O)C(F)(F)F	0.8996
CC[C@@H]1N(Cc2ccco2)CCC[C@]12CCC(=O)N2C.O=C(O)C(F)(F)F	98.83
CC(NCc1ccncc1)c1cc(F)ccc1N1CCN(C)CC1 (stereo unspecified)	-0.924
Cn1cnc(S(=O)(=O)N2CC3(CCN(CC4CC4)C3)C2)c1.O=C(O)C(F)(F)F.O=C(O)C(F)(F)F	100.1
O=C(NCCN1CCOC1=O)c1cnc(-c2cccnc2)nc1	103
CCN1C[C@H]2CCN(C(C)=O)CC[C@H]2S1(=O)=O	7.241
Cc1ccc(C(=O)N2C[C@@H]3C[C@@H](c4nnc(C5CC5)o4)O[C@@H]3C2)s1	-0.8808
Cc1ccc(C(=O)NCCNC(=O)N(C)C(C)c2ccccn2)cc1 (stereo unspecified)	-4.194
CCC(C)NS(=O)(=O)Cc1cccc(NC(=O)C2=CCCC2)c1 (stereo unspecified)	-11.93
Cn1c(Cn2ccnc2)nnc1C1CCCN(C2CCCCC2)C1 (stereo unspecified)	-3.14
CCN1CCC(CNC(=O)NCc2cc(-c3ccc(C)cc3)no2)C1 (stereo unspecified)	6.048
CCN(Cc1ccc2c(c1)OCCO2)C(=O)NCc1csc(C)n1	-4.508
CCn1nc(C)cc1C(=O)OCCNc1ncnc2ccccc12	-8.299
CSC(C)(C)CNC(=O)NCCC1CCN(C)CC1	0.9558
COC(=O)Cn1cccc(S(=O)(=O)N2CCC(C)CC2)c1=O	3.954
